In PubChem BioAssay (Tox21):
Records with an inconclusive call do not appear. Active and inactive are the calls of the source. Unless noted, calls come from the whole dose curve.

Tests used:
[1] = Nuclear factor erythroid 2-related factor 2/antioxidant responsive element (Nrf2/ARE) small molecule agonists: qHTS cell viability counter screen in human keratinocytes (AID 1919968; active = well fitted curve in the direction sought with a large enough effect in the repeat runs; an effect the other way counts as inactive or inconclusive; note: nearly all actives have a fitted effect of over 55% in size; note: potency is the fitted concentration of half-maximal effect)
Method in brief: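 Fluorescence read-out from CellTiter-Fluor after 1 h at 37 C. Wells held HaCaT-derived ARE-luciferase reporter cells (1,500/well) treated 23 h with DMSO-dissolved compounds. Run in the same wells as the luciferase agonist read.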

[2] = Nuclear factor erythroid 2-related factor 2/antioxidant responsive element (Nrf2/ARE) small molecule agonists: luciferase reporter gene qHTS assay in human keratinocytes (AID 1919969); note: nearly all actives have a fitted effect of over 35% in size; note: potency is the fitted concentration of half-maximal effect
[3] = molecular target: Gonadotropin-releasing hormone receptor (Homo sapiens) (UniProt P30968); test: Human gonadotropin-releasing hormone receptor (GnRHR) small molecule agonists, calcium flux assay in GnRHR-HEK293 cells (AID 1920063); note: nearly all actives have a fitted effect of over 35% in size
Sequence of Gonadotropin-releasing hormone receptor (Homo sapiens) (P30968 whole entry, looked up): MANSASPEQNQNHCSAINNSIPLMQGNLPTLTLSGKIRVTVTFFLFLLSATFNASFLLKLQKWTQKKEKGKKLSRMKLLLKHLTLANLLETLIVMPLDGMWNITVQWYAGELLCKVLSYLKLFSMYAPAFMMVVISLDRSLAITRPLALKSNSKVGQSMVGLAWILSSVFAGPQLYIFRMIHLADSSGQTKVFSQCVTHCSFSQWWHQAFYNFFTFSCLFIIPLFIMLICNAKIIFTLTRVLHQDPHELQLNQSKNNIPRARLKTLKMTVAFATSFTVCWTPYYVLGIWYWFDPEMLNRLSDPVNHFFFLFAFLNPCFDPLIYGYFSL
Method in brief: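 Calcium-dye fluorescence, Ex/Em=480/540, recorded every 1 sec over 3 min after compound addition to GnRHR-HEK293 cells. Cells had been seeded 18 hours earlier and dye-loaded for 1 hour at 37 C. Fifteen concentrations, triplicates.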

[4] = molecular target: KiSS-1 receptor (Homo sapiens) (UniProt Q969F8); test: Human kisspeptin (KISS1R) small molecule agonists, calcium flux assay in KISS1R-HEK293 cells (AID 1920064; active = well fitted curve in the direction sought with a large enough effect in the repeat runs; an effect the other way counts as inactive or inconclusive)
Sequence of KiSS-1 receptor (Homo sapiens) (Q969F8 whole entry, looked up): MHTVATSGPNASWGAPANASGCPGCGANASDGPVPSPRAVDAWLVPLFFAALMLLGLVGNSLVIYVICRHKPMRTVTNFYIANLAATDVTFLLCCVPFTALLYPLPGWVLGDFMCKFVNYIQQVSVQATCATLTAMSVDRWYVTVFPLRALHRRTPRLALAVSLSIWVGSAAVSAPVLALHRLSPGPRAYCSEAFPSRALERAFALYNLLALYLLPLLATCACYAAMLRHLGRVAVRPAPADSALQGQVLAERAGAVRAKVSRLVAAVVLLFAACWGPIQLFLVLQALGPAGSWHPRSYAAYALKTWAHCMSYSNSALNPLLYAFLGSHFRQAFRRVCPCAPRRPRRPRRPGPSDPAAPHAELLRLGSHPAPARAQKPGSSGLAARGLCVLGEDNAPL
Method in brief: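 Calcium flux read-out: kinetic fluorescence at Ex/Em=480/540, 1 s intervals over 3 min, after pin-tool compound addition to dye-loaded KISS1R-HEK293 cells. Fifteen concentrations, triplicates.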

[5] = G protein-coupled receptor (GPCR) small molecule agonists, calcium flux assay: HEK293 wild type cell line counter screen (AID 1920065)
Method in brief: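 Agonist mode; 18 h seeding at 37 C, 1 h dye load at 37 C; compounds pinned from DMSO, ATP as positive control; kinetic fluorescence 480/540 nm, 3 min, 1 s reads; 15 concentrations, triplicate.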

[6] = p53 small molecule agonists, cell-based qHTS assay with human liver microsomes (AID 1963577)
Method in brief: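 Compounds act here after metabolic activation: human liver microsomes and NADPH, both at 0.5 mg/mL final, were co-added to p53RE-bla cells. Incubation ran 16 h at 37 C, followed by LiveBLAzer detection.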

[7] = p53 small molecule agonists, cell-based qHTS assay with human liver microsomes: qHTS cell viability counter screen (AID 1963579); note: nearly all actives have a fitted effect of over 45% in size
Method in brief: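 Cells carrying the p53 response-element beta-lactamase reporter are treated for 16 h at 37 C with test compounds in the presence of human liver microsomes and NADPH (both 0.5 mg/mL final); ATP-based CellTiter-Glo luminescence then reports viability.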

[8] = p53 small molecule agonists, cell-based qHTS assay with rat liver microsomes: qHTS cell viability counter screen (AID 1963580); note: nearly all actives have a fitted effect of over 45% in size
Method in brief: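 After the beta-lactamase ratio was read, CellTiter-Glo was added to the same wells and luminescence measured at 30 min; cells had been treated 16 h at 37 C with compounds, rat liver microsomes and NADPH (0.5 mg/mL final each).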

[9] = p53 small molecule agonists, cell-based qHTS assay: qHTS cell viability counter screen (AID 1963581); note: nearly all actives have a fitted effect of over 45% in size
Method in brief: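 Cytotoxicity read-out: ATP-based luminescence (CellTiter-Glo, 30 min RT) measured in the same wells as the p53 reporter assay, HCT-116 p53RE-bla cells, 16 h compound exposure at 37 C.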

[10] = p53 small molecule agonists, cell-based qHTS assay (AID 1963582; active = well fitted activation curve with a large enough effect in the signal ratio in the repeat runs, not every such curve was filed as active; the % refers to the signal ratio)
Method in brief: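 Fluorescence intensity read-out of a beta-lactamase reporter under a p53 response element. Cells were exposed to DMSO-dissolved compounds for 16 h at 37 C, then developed with FRET substrate for 2 h at RT.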

[11] = molecular target: 5-hydroxytryptamine receptor 2A (Homo sapiens) (UniProt P28223); test: 5-hydroxytryptamine receptor 2A (HTR2A) small molecule antagonists, cell-based qHTS assay (AID 1963586); note: nearly all actives have a fitted effect of over 45% in size; note: potency is the fitted concentration of half-maximal effect
Sequence of 5-hydroxytryptamine receptor 2A (Homo sapiens) (P28223 whole entry, looked up): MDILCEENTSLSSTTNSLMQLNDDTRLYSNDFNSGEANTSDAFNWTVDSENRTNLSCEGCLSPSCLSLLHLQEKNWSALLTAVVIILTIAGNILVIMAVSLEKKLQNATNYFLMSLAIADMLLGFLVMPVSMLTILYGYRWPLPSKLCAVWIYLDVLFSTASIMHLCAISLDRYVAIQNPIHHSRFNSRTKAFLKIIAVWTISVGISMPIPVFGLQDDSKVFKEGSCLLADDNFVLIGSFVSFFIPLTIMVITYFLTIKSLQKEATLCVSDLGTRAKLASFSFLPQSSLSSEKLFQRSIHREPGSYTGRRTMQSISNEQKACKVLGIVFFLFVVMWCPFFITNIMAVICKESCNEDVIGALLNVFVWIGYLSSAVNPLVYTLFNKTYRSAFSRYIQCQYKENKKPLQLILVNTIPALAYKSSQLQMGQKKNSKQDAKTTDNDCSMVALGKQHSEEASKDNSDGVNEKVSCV
Method in brief: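 CHO cells stably expressing human HTR2A were plated for 18 h at 37 C, then loaded with calcium dye for 1 h. Compounds were preincubated 5 min at room temperature before DOI (4 nM solution) was added. Kinetic fluorescence was read for 3 min.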

[12] = molecular target: 5-hydroxytryptamine receptor 2A (Homo sapiens) (UniProt P28223); test: 5-hydroxytryptamine receptor 2A (HTR2A) small molecule agonists, cell-based qHTS assay (AID 1963587); note: nearly all actives have a fitted effect of over 30% in size; note: potency is the fitted concentration of half-maximal effect
Method in brief: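 CHO cells stably expressing human HTR2A, plated 18 h, loaded with calcium dye 1 h at 37 C. Agonist mode: compounds added and intracellular calcium fluorescence recorded kinetically for 2 min at 1 sec intervals.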

[13] = molecular target: Muscarinic acetylcholine receptor M1 (Homo sapiens) (UniProt P11229); test: Cholinergic receptor muscarinic 1 (CHRM1) small molecule antagonists, cell-based qHTS assay (AID 1963588); note: nearly all actives have a fitted effect of over 40% in size
Sequence of Muscarinic acetylcholine receptor M1 (Homo sapiens) (P11229 whole entry, looked up): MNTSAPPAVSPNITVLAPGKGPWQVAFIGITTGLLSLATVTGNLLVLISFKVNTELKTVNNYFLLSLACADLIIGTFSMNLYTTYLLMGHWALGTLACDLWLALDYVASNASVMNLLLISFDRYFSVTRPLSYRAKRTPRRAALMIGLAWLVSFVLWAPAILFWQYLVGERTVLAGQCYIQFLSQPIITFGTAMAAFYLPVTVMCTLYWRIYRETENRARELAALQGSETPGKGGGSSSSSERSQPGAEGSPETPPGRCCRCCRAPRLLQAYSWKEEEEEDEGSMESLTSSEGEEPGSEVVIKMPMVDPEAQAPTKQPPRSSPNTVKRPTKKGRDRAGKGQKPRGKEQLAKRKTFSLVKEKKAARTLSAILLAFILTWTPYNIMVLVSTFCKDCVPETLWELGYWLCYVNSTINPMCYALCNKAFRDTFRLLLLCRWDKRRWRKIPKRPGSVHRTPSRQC
Method in brief: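 Compounds were tested at 15 concentrations in three independent runs. Dye-loaded CHRM1-CHO cells were exposed 5 min at room temperature before stimulation by acetylcholine added at 50nM. Intracellular calcium was read kinetically on FDSS for 3 min.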

[14] = molecular target: Muscarinic acetylcholine receptor M1 (Homo sapiens) (UniProt P11229); test: Cholinergic receptor muscarinic 1 (CHRM1) small molecule agonists, cell-based qHTS assay (AID 1963589); note: nearly all actives have a fitted effect of over 35% in size
Method in brief: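 Calcium flux read-out: kinetic fluorescence at 1 sec intervals after pin-tool compound addition to dye-loaded CHRM1-CHO cells (human M1). Agonist mode; 15 concentrations tested in triplicate independent runs.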

[15] = molecular target: Beta-2 adrenergic receptor (Homo sapiens) (UniProt P07550); test: Adrenergic beta2 receptor (ADRB2) small molecule antagonists, cell-based qHTS assay (AID 1963592); note: nearly all actives have a fitted effect of over 50% in size; note: potency is the fitted concentration of half-maximal effect; for activity change, negative = inhibition: series mostly up to about 92 µM
Sequence of Beta-2 adrenergic receptor (Homo sapiens) (P07550 whole entry, looked up): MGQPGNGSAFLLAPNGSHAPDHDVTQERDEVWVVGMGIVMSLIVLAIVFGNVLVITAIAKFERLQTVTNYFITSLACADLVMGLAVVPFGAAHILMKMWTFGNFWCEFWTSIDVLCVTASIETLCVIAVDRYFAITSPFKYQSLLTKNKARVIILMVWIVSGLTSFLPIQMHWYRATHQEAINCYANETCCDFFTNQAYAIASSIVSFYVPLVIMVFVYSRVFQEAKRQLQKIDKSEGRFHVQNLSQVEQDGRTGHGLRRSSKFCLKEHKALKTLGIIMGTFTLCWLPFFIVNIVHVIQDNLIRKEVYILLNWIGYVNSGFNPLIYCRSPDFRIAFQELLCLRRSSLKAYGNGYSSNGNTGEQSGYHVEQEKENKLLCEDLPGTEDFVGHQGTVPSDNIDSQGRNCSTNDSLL
Method in brief: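 Assay format: CHO-ADRB2 cells, 18-20hr seeding at 37C/5% CO2, then compound plus 1nM isoproterenol agonist mix for 0.5hr RT. Homogeneous time-resolved fluorescence cAMP detection after 1hr, expressed as 665/615 nm ratio.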

[16] = molecular target: D(2) dopamine receptor (Homo sapiens) (UniProt P14416); test: Dopamine D2 receptor (DRD2) small molecule agonists, cell-based qHTS assay (AID 1963594); note: nearly all actives have a fitted effect of over 35% in size
Sequence of D(2) dopamine receptor (Homo sapiens) (P14416 whole entry, looked up): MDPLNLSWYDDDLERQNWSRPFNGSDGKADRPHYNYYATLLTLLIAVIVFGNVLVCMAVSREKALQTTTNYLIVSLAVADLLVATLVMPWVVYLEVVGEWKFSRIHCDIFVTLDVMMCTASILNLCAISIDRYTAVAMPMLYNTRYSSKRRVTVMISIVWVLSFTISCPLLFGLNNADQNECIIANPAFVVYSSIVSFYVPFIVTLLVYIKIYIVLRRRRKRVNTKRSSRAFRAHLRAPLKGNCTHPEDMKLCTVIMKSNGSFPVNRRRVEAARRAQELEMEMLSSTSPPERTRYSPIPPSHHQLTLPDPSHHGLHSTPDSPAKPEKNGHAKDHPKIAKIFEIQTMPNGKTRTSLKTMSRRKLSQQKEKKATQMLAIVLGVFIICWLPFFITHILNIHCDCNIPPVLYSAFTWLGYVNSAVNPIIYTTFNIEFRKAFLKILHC
Method in brief: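 HEK293 cells stably expressing human DRD2, pre-treated with PDE inhibitor Ro20-1724 (0.1 mM final) and compound 10 min at room temperature, then stimulated with NKH477 (200nM […]) for 30 min. cAMP read by HTRF (665/620 nm).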

[17] = molecular target: D(2) dopamine receptor (Homo sapiens) (UniProt P14416); test: Dopamine D2 receptor (DRD2) small molecule antagonists, cell-based qHTS assay (AID 1963595; active = well fitted inhibition curve with a large enough effect in the signal ratio in the repeat runs, with a control signal flat; the % refers to the signal ratio)
Method in brief: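 Stable D2 receptor HEK293 line, 24 h after seeding. Compound preincubated 10 min, then quinpirole (12 nM) with forskolin analogue NKH477 (200 nM), 30 min, room temperature. Detection by time-resolved FRET of cAMP.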

[18] = cAMP Responsive Elements (CRE) small molecule agonists, cell-based qHTS assay (AID 1963590)
Method in brief: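 Beta-lactamase reporter readout: LiveBLAzer B/G FRET substrate, 2 h at room temperature, added after 3 h compound treatment of CRE-bla HEK 293T cells at 37 C/5% CO2.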

[19] = cAMP Responsive Elements (CRE) small molecule antagonists, cell-based qHTS assay (AID 1963591; active = well fitted inhibition curve with a large enough effect in the signal ratio in the repeat runs, not every such curve was filed as active; the % refers to the signal ratio)
Method in brief: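 HEK293T CRE-bla; 18 h preincubation; compound pin-transfer; NKH477 0.25 uM final, 3 h, 37 C; LiveBLAzer FRET substrate 2 h RT.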
% is set by controls: 0 for no effect and ±100 for the full control effect.

O=C(O)CCC(=O)c1ccc(-c2ccccc2)cc1
inactive: Potency [1] | Potency [2] | Potency [3] | outcome [4] | outcome [5] | Potency [6] | Potency [7] | Potency [8] | Potency [9] | Potency [10] | Potency [11] | Potency [12] | Potency [13] | Potency [14] | Potency [15] | Potency [16] | Potency [17]

Nc1c2c(nc3ccccc13)CCCC2O (stereo not drawn)
inactive: Potency [1] | Potency [2] | Potency [3] | outcome [4] | outcome [5] | Potency [6] | Potency [7] | Potency [8] | Potency [9] | Potency [10] | Potency [12] | Potency [13] | Potency [14] | Potency [18] | Potency [19] | Potency [15] | Potency [16] | Potency [17]

C=CCNc1nc(NCC=C)nc(N2CCN(C(c3ccc(F)cc3)c3ccc(F)cc3)CC2)n1
inactive: Potency [2] | Potency [3] | outcome [4] | outcome [5] | Potency [6] | Potency [7] | Potency [8] | Potency [9] | Potency [13] | Potency [14] | Potency [18] | Potency [19] | Potency [16] | Potency [17]
active: Potency [1] 4.22 µM | Potency [11] 5.16 µM | Potency [12] 2.68 µM | Potency [15] 11.9 µM

CCc1cc(S(=O)(=O)O)c2cc(C(C)C)cccc1-2
inactive: Potency [1] | Potency [2] | Potency [3] | outcome [4] | outcome [5] | Potency [6] | Potency [7] | Potency [8] | Potency [9] | Potency [10] | Potency [11] | Potency [12] | Potency [13] | Potency [14] | Potency [18] | Potency [19] | Potency [16] | Potency [17]

C/C(=N\O)c1ccc(OCC(=O)N2CCCCC2)cc1
active: Potency [2] 11.9 µM
inactive: Potency [1] | Potency [3] | outcome [4] | outcome [5] | Potency [6] | Potency [7] | Potency [8] | Potency [9] | Potency [11] | Potency [12] | Potency [13] | Potency [14] | Potency [18] | Potency [19] | Potency [15] | Potency [16] | Potency [17]

Oc1cn2c(n1)Nc1ccc(Cl)c(Cl)c1C2
inactive: activity change, negative = cytotoxicity [1] -5.95% [at 19 µM] | activity, positive = activation [2] -4.99% [at 19 µM] | activity change [3] -1.21% [at 11.8 µM, hits give high values] | activation [4] 1.57% [at 15.8 µM] | activation [5] 0.199% [at 11.8 µM] | activation [6] -4.43% [at 13.5 µM] | activity change, negative = cytotoxicity [7] -1.56% [at 13.5 µM] | activity change, negative = cytotoxicity [8] -5.66% [at 13.5 µM] | activity change, negative = cytotoxicity [9] -7.7% [at 13.5 µM] | activation [10] 2.32% [at 13.5 µM] | activity, negative = inhibition [11] 4.4% [at 12.7 µM] | activation [12] 4.55% [at 15.9 µM] | activation [14] -0.629% [at 15.8 µM] | activity change, negative = inhibition [15] 8.99% [at 19 µM] | activation [16] 1.31% [at 19 µM] | activity change, negative = inhibition [17] -3.31% [at 18.9 µM]

O=C(O)C(=O)Cc1c[nH]c2ccccc12
active: Potency [2] 54.5 µM
inactive: Potency [1] | Potency [3] | outcome [4] | outcome [5] | Potency [6] | Potency [7] | Potency [8] | Potency [9] | Potency [10] | Potency [11] | Potency [12] | Potency [13] | Potency [14] | Potency [18] | Potency [15] | Potency [16] | Potency [17]
